Results published in PubChem BioAssay (Tox21).
A number with no mark means an inactive call. The source made the active and inactive calls. The call rests on the fitted dose curve.

The compounds below were run against Acetylcholinesterase (Homo sapiens) (UniProt P22303) (assay: Acetylcholinesterase (AChE) small molecule antagonists: enzyme-based qHTS assay with human liver microsomes (AID 1347399; further: nearly all actives have a fitted effect of over 60% in size)). Conditions: Potency: qHTS inhibition; outcome: qHTS inhibition; series mostly up to 115 µM; activity change, negative = inhibition: at the top concentration.
Chain of Acetylcholinesterase (Homo sapiens) (P22303 whole entry, looked up): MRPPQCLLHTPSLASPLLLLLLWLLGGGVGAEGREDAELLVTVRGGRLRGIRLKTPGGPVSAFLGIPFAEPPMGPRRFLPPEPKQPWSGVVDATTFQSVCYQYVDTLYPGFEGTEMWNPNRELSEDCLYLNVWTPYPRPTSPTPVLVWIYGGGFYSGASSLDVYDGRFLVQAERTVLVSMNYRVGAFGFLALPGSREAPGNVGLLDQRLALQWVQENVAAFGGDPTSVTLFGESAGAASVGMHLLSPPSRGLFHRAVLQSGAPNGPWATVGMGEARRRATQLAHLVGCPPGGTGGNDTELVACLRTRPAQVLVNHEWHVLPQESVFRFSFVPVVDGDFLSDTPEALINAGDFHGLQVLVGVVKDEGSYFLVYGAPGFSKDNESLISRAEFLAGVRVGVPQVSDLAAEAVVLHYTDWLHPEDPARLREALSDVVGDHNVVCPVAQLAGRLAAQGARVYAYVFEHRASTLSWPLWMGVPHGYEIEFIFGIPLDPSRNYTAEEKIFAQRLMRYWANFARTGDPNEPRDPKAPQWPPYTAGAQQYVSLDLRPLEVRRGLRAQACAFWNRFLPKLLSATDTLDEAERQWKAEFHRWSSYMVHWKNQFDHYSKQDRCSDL
Source text: National Center for Advancing Translational Sciences [NCATS]
Division of Preclinical Innovation [DPI]
U.S. Environmental Protection Agency [EPA]
National Institutes of Environmental Health Sciences [NIEHS]
National Toxicology Program [NTP]
U.S. Food and Drug Administration [FDA]
Acetylcholinesterase (AChE) is the primary cholinesterase in the body that hydrolyzes a key neurotransmitter, acetylcholine. Inhibition of AChE activity can lead to neurotoxicity. The known inhibitors include organophosphorous pesticides (OP), chemical warfare agents, drugs, and various phytochemicals. Some compounds like OP compounds may need metabolic activation to be active AChE inhibitors. The cytochrome P450 (CYP) superfamily in the human microsomes is responsible for the metabolism of various endogenous and exogenous compounds.
An enzyme-based assay with the recombinant human AChE, human liver microsomes and Amplite Colormetric acetylcholinesterase assay kit (AAT Bioquest, Sunnyvale, CA) was used to evaluate compounds in the Tox21 10K library that need metabolic activation for AChE inhibition. The assay uses 5, 5-dithiobis-(2-nitrobenzoic acid) (DTNB) to quantify the thiocholine produced from the hydrolysis of acetylthiocholine by AChE.
Tox21 Assay Protocol Summary:
For the enzyme-based AChE assay with microsomes addition, a mixture of human AChE (50 mU/mL) and human liver microsomes (0.25 mg/mL, final concentration) in 3 uL/well was dispensed into black, clear-bottom 1536-well plates using a Multidrop Combi dispenser (Thermo Scientific, MA). Then, 23 nL of compound or DMSO (vehicle control) was transferred into the assay plates by a Pintool Station (Wako Automation, CA). Following compound addition, 1 uL of NADPH (0.25 mg/mL, final concentration) was transferred to the assay plate by a Flying Reagent Dispenser (Beckman Coulter, CA). The plates were incubated for 30 min at 37 C and 5% CO2, followed by the addition of 4 uL of colorimetric detection cocktail solution (DTNB, acetylthiocholine) into each well using a Flying Reagent Dispenser (Beckman Coulter, CA) and then 10 min incubation at room temperature.
On the % scale 0 is the no-effect control and ±100 the full control effect; potency means the concentration at half of the fitted maximal effect.

Compound | activity change, negative = inhibition | Potency
CN(C)CCN(C)C | -0.0214% | –
c1ccc2c(c1)CCNC2 | -0.341% | –
CC(=O)OCC1=C(C(=O)O)N2C(=O)[C@@H](N)[C@H]2SC1 | -11.4% [at 23.6 µM] | –
CNC(=O)Oc1cc(C)c(N(C)C)c(C)c1 | – | 12.6 µM (active)
NC(=O)OCCCc1ccccc1 | 0.44% [at 53 µM] | –
Cl/C=C/CCl | -1.37% | –
CN1C(=O)COc2c(C(=O)NC3CN4CCC3CC4)cc(Cl)cc21 (stereo not given) | 2.18% [at 53 µM] | –
O=C(Cl)c1ccccc1 | -1.51% | –
CCC(CC)(CNC(=O)CCCO)c1cccc(OC)c1 | -0.136% [at 53 µM] | –
CC(C)N(Cc1ccccc1)C(=O)C(C)(C)C | 1.31% | –
CCCCS(=O)(=O)Cl | 1.22% | –
CCOC(=O)CCl | 1.19% | –
C/C(=N\NC(=O)Nc1cc(F)cc(F)c1)c1ncccc1C(=O)O | – | inactive
Cn1c(N)nc2c3cccnc3ccc21 | 0% | –
CCCOC(=O)c1cncn1C(C)c1ccccc1 (stereo not given) | 0.979% [at 53 µM] | –
COc1cccc(C=O)c1 | 0.688% | –
BrCCc1ccccc1 | -2.56% | –
CCC1(c2ccccc2)C(=O)N(COC)C(=O)N(COC)C1=O | -1.68% [at 53 µM] | –
CCCC(C)(COC(N)=O)COC(N)=O | -3.4% | –
CCOC(=O)COc1ccc(Cl)cc1Cl | -0.306% | –

Compound | activity change, negative = inhibition | Potency
CCN[C@@H](C)Cc1cccc(C(F)(F)F)c1 | -0.116% [at 53 µM] | –
O=C(O)C(Cl)Br (stereo not given) | 2.23% | –
O=CCCl | 0.594% | –
CC(C)(C)c1cc(O)ccc1O | – | inactive
N#CN=C1SCCN1Cc1ccc(Cl)nc1 | -2.12% | –
NC1(c2ccccc2)CCCCC1 | -2.51% | –
O=S1(=O)OCCO1 | 0.936% | –
O=C(NC(=O)c1c(F)cccc1F)Nc1cc(Cl)c(F)c(Cl)c1F | -0.351% | –
Cc1ccc2cc(C)ccc2c1 | 0.341% | –
Cc1cc(OC(=O)N(C)C)nn1C(=O)N(C)C | – | 39.9 µM (active)
ClCCCCCCCl | -0.306% | –
CCSC(=O)Cl | 0.37% | –
COc1cccc([C@@]2(O)CCCC[C@@H]2CN(C)C)c1 | 0.168% [at 53 µM] | –
CNC(=O)Oc1ccccc1C(C)C | – | 56.4 µM (active)
C=C(Cl)CSC(=S)N(CC)CC | -2.4% | –
CCC(=O)c1ccc(Cl)cc1 | 0.266% | –
Cc1cccc2sc3nncn3c12 | -0.926% | –
CC(=NC#N)N(C)Cc1ccc(Cl)nc1 | -2.22% | –
CCc1ccc(C2CCNCC2)cc1 | -8.65% [at 53 µM] | –
C#CCOC(=O)/C=C(C)/C=C/CC(C)CCCC(C)C (stereo not given) | 0.766% | –
